Shown are actives, neighbours in structure and some others; about 2.5% of the full set was active somewhere.
Akt phos inh – Akt phosphorylation inhibition. Neuro2A IGF-stimulated pAkt S473 HTRF, 20 min; hits give low values. activity change, % for hits at 50 µM. hit rate 0.32% among 360,000; in the data active means activity change below about -80%; inconclusive means mostly about -51% to -80%; further: on the % scale 0 is the no-effect control and ±100 the full control effect
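Neuro2A cells (4,500/well, DMEM with 0.5% FBS) were treated with compound at a single 50 µM final concentration, stimulated with 6 nM IGF for 20 min at 37 °C, and lysed. Phospho-Akt Ser473 was read by HTRF as 665/615 ratio ×10^4.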
CCT chaperon mod – modulators of cytosolic chaperonin (CCT/TRiC) activity; purified chaperonin ATPase assay, HTRF ADP detection, 30 min; activity change, % (test concentration not listed), hits read low; hit rate 0.3% among 360,000; in the data active means activity change below about -30%; further: on the % scale 0 is the no-effect control and ±100 the full control effect
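TRiC (40 or 20 nM final, by batch activity) in 30 mM Tris pH 7.4, 100 mM KCl, 5 mM MgCl2, 1 mM DTT was treated with compound at 76 uM single dose, then 10 uM ATP, 30 min at 37 °C. ADP was read by HTRF Transcreener.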
Mito fusion act – mitochondrial division inhibition or fusion activation; S. cerevisiae fusion-defective mutant growth rescue, CellTiterGlo 48 h; Potency, µM (titrated, usually from 46.1 µM), inactives show top-dose growth rescue (activation), hits mostly activators; hit rate 0.23% among 320,000; further: potency means the concentration at half of the fitted maximal effect; % of control where 0% means no effect; nearly all actives have a fitted effect of over 45% in size
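S. cerevisiae fusion-defective temperature-sensitive mutants (e.g. fzo1-1, mgm1-5) grown 48 h at 37C in YPEG (ethanol/glycerol non-fermentable) medium with 23 nl compound per well; growth rescue read as CellTiterGlo luminescence.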
aSyn rescue – alpha-synuclein toxicity inhibition in yeast; Yeast expressing alpha-synuclein, growth rescue, BacTiter-Glo, 24 h; Potency, µM (doses to about 46.1 µM), for inactives: at the highest dose growth rescue (activation), hits mostly activators; hit rate 0.14% among 370,000; AID 652106; further: potency means the concentration at half of the fitted maximal effect; % of control where 0% means no effect; nearly all actives have a fitted effect of over 65% in size
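Screening used galactose-induced yeast with toxic alpha-synuclein levels, exposed to compound for 24 hr at 30 deg C. Cell growth, read with BacTiter-Glo luminescence, gave the measured signal.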
TDP-43 yeast inh – rescues yeast growth from TDP-43 toxicity; TDP-43 expressing yeast growth rescue, BacTiter-Glo, 24 h; Potency, µM (titrated, usually from 46.1 µM), for the others: at the highest dose growth rescue (activation), most hits filed as activators; hit rate 1.8% among 410,000; AID 652104; further: potency means the concentration at half of the fitted maximal effect; % of control where 0% means no effect; nearly all actives have a fitted effect of over 50% in size
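Growth rescue of TDP-43-toxic yeast measured as ATP luminescence (BacTiter-Glo). Cells grown to mid-log in raffinose, induced in galactose at OD600=0.02, exposed to compound 24 hr at 30 deg C.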
Anesthetic bind – binds horse apoferritin like a general anesthetic | AID 485281 | apoferritin/1-aminoanthracene competitive binding, fluorescence | Potency, µM (series often up to 77.5 µM), for inactives: at the highest dose activity change, negative = displacement, actives largely listed as inhibitors | hit rate 0.074% among 350,000 | P02791; further: potency means the concentration at half of the fitted maximal effect; on the % scale 0 is the no-effect control and ±100 the full control effect; nearly all actives have a fitted effect of over 20% in size
Target sequence (P02791 2-175 limits assumed): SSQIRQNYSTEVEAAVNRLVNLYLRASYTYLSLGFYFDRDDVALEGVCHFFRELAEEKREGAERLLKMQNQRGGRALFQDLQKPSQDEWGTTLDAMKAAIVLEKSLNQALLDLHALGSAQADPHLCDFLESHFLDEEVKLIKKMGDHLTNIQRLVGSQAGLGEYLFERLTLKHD
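Steps: apoferritin (10 uM) was premixed with half-saturated 1-AMA in PBS, compounds were pin-transferred, plates stood 10 min at room temperature, fluorescence was read at 380/535 nm, and curves were fitted with a Hill equation.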
Active calls of the source: *; i = inactive; ? = inconclusive; nt = no result shown; ! = not confirmed by another sample; [ ] = remark or other dose. Unless noted, the call rests on the fitted dose curve; in most records, active means well fitted curve in the direction sought with a large enough effect; inconclusive means small, poorly fitted or top-dose-only effect, or another doubt; inactive means no such curve, though single readings can be large; an effect the other way counts as inactive or inconclusive.

SMILES	Akt phos inh	CCT chaperon mod	Mito fusion act	aSyn rescue	TDP-43 yeast inh	Anesthetic bind
CC1CC=CC2C1C(=O)N(Cc1ccccc1)C2c1ccc(C(F)(F)F)cc1 (stereo not drawn)	nt	nt	nt	nt	nt	22%
Cc1nc(-c2ccccc2)sc1-c1ccnn1C	i	0	-1%	0%	16%	-7%
Cc1ccc(NCc2cccn2-c2nnc(N3CCC(C(=O)NCCc4ccc(Cl)cc4)CC3)s2)cc1	nt	nt	nt	nt	35µM*	77%
CC(C)(C)C1CCc2nc(NC(=O)Cc3cn4ccsc4n3)sc2C1 (stereo not drawn)	i	-1	4%	9%	16µM*	?
O=C(COc1ccccc1)Nc1ccc2[nH]ncc2c1	i	1	3%	-1%	1%	-17%
C=C1C=C(C)n2ncc(C(=O)Nc3ccc(C)cn3)c2N1	nt	nt	nt	-9%	nt	nt
CCC1=Nc2cc(C(=O)O)ccc2Sc2ccc(Cl)cc21	i	-1	?	-15%	14µM*	0%
CCc1nc(Nc2ccc(F)cc2)c2oc3ccccc3c2n1	i	-2	7%	-23%	?	-8%
O=C(NCc1ccccn1)C1Nc2ccc(OC(F)(F)F)cc2C2C=CCC12 (stereo not drawn)	i	2	nt	-3%	18µM*	nt
COc1ccc(NC(=O)CC2C(=O)N(c3cccc(OC)c3)C(=O)N2CCC2=CCCCC2)cc1 (stereo not drawn)	nt	nt	nt	nt	-8%	151%
Cc1nc2ccc3nc(NC(=O)c4ccc(S(=O)(=O)N5CCOCC5)cc4)sc3c2s1	-100%*	-1	0%	0%	-15%	-9%
Cc1cc(C)c2c(CC(=O)Nc3ccc(S(=O)(=O)N4CCCC(C)C4)cc3)coc2c1 (stereo not drawn)	nt	nt	nt	nt	1%	-6%
CN(C)c1ccc(/C=C/c2ccc3cc(N)ccc3n2)cc1	nt	nt	nt	0%	nt	nt
Cc1ccc(NC(=O)CSc2nnc(CSc3nc(C)cc(C)n3)n2Cc2ccco2)c(C)c1	i	1	0%	-5%	-5%	-2%
O=C(CN1CCSCC1)N/N=C/c1ccccc1F	-98%*	-5	-2%	-9%	-4%	-8%
Cc1nc(N2CCCCC2)sc1C(=O)c1ccc(SCCO)c([N+](=O)[O-])c1	i	-1	0%	26%	35µM*	?
COc1ccc(-c2cc(C)no2)cc1S(=O)(=O)N1CCOc2ccccc21	nt	-81*	-1%	-2%	-4%	1%
Cc1cccc(-c2nc(CCNC(=O)Cc3ccc(F)cc3)cs2)c1	nt	nt	nt	nt	28%	-5%
Cc1ccc(-n2c(N)c(C(=O)N3CCN(C)CC3)sc2=S)cc1	i	-1	-4%	-6%	4%	-11%
CC(C)COC(=O)NCCOC(=O)Nc1cccc(Cl)c1	i	1	6%	4%	25µM*	1%
O=C(c1cc2cc(Br)ccc2[nH]1)N1CCc2ccccc21	i	-38*	3%	0%	19%	-8%
CC1CCCN(c2nc3c(c(=O)n(C)c(=O)n3C)n2Cc2ccccc2)C1 (stereo not drawn)	i	-1	5%	19%	18µM*	?
Cc1cc(C)c(S(=O)(=O)NCC(c2ccc(N(C)C)cc2)N2CCc3ccccc32)c(C)c1 (stereo not drawn)	nt	nt	nt	nt	-12%[9.22 µM]	11%
COc1ccc(N(C(=O)c2ccc(C(C)(C)C)cc2)S(=O)(=O)c2ccc(Cl)cc2)cc1	nt	nt	nt	nt	13%	-11%
CC1=C(c2ccc(F)cc2)[N+](=O)C(C)(C)N1[O-]	i	0	13µM*	4%	-1%	-9%
SMILES	Akt phos inh	CCT chaperon mod	Mito fusion act	aSyn rescue	TDP-43 yeast inh	Anesthetic bind
Brc1ccc2nc(-c3ccco3)c(Cc3ccsc3)n2c1	i	-2	nt	6%	3.2µM*	nt
O=C(c1cc(COc2cccc(C(F)(F)F)c2)on1)N1CCCC1	i	-2	nt	0%	?	nt
COC(=O)c1ccc(CSc2nnc3ccc4ccccc4n23)cc1	nt	nt	nt	nt	35µM*	9%
CSc1ncc(Cl)c(C(=O)Nc2cccc(Cl)c2)n1	i	1	6%	10%	22µM*	8%
CCCCN(Cc1ccccc1)S(=O)(=O)c1ccc2c(c1)CC(C)N2C(=O)CC (stereo not drawn)	nt	nt	nt	nt	24%	31%
Cc1ccc(-n2ccnc(NCc3cccs3)c2=O)cc1C	nt	nt	nt	nt	16µM*	?
CCc1nnc(NC(=O)c2nc(SCc3ccc(F)cc3)ncc2Cl)s1	nt	nt	nt	nt	16µM*	?
CCN1C(=O)[C@H]2[C@H]3[C@H](O)[C@H](O)C/C(=N/OC[C@@H](O)COCc4ccco4)[C@@H]3CC[C@@H]2C1=O	nt	nt	nt	nt	nt	-7%[15.3 µM]
Cc1cccc(OCCSc2nnc(-c3ccoc3C)n2C)c1	i	-1	-1%	4%	18µM*	?
CCn1c(COc2ccc(Cl)cc2)nnc1SCc1ccc(C#N)cc1	i	0	3%	?	22%	1%
CCc1ccc(-c2ccc3nnc(SC)n3n2)cc1	i	-1	-3%	0%	16µM*	-3%
CCSc1nc(C)cc(C)c1S(=O)(=O)c1ccccc1C	i	-3	20%	-12%	21%	1%
COCc1c(C(=O)N2CCN(Cc3nc4ccccc4s3)CC2)oc2ccccc12	i	0	7%	2%	20%	nt
O=C(CCn1c(=O)sc2ccccc21)NC1=NCCS1	i	-3	2%	2%	3%	-3%
CCOc1ccc(CC(=O)NCCS(=O)(=O)N2CCN(c3ccccc3OC)CC2)cc1	nt	nt	nt	nt	14%	4%
O=C(OCCNc1nc(-c2ccccc2)nc2ccccc12)c1cccnc1	i	2	3%	17%	4%	-19%
Cc1nc(Br)c(Br)n1Cc1ccccc1	i	-2	nt	4%	11µM*	nt
Cc1nc2ccccc2nc1-c1ccc([N+](=O)[O-])cc1	i	1	nt	1%	26%	nt
Cc1cccc(NC(=O)CCCCCN2C(=O)[C@@H]3Cc4ccccc4CN3C2=O)c1	i	-2	-2%	3%	27%	-10%
Cc1cccc(Cn2c(-c3cccc(Br)c3)nc3ccccc32)c1	nt	nt	nt	nt	14µM*	-6%
Cc1noc(C)c1COc1ccccc1C(=O)N1CCN(S(=O)(=O)c2cccc([N+](=O)[O-])c2)CC1	i	-57*	0%	7%	10%	nt
CN(C)c1ccc(C#Cc2ccc3cc(CCO)oc(=O)c3c2)cc1	i	1	-7%	-12%	3%	nt

Bioassay records from PubChem.
